Data on seven molecules can be found in PubChem BioAssay (NCATS).

Values joined by “and” are separate entries in the source; they are usually repeats but may differ in a detail not shown here. Equal values may be shown once. Results filed as inconclusive are left out. Active and inactive are the calls of the source. Unless noted, calls follow the shape of the dose curve; as a rule, active = well fitted curve in the direction sought with a large enough effect; inconclusive = small, poorly fitted or top-dose-only effect, or another doubt; inactive = no such curve, though single readings can be large; an effect the other way counts as inactive or inconclusive.

Test [1] is described as follows: Cell Viability - N2a (AID 540).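 Also: plate controls were DMSO alone for no effect and tamoxifen control for full effect; nearly all actives have a fitted effect of over 45% in size.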 Particulars: N2a mouse neuroblastoma cell viability; activity change, negative = cytotoxicity: at 92.2 µM (top of the series). Summed up:
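Mouse neuroblastoma N2a cells, 1500/well, exposed to compounds 40 h at 37 °C in complete medium. Viability measured as cellular ATP by CellTiter-Glo luminescence; AC50 from Hill fits of concentration-response.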

Test [2] can be described thus: Cell Viability - SH-SY5Y (AID 544).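 Also: 0% = DMSO alone and -100% = 100 µM tamoxifen; nearly all actives have a fitted effect of over 55% in size.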 The note with it: SH-SY5Y neuroblastoma cell viability; viability change, negative = cytotoxic: at 92.2 µM (top of the series). Summed up:
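SH-SY5Y human neuroblastoma cells (1500/well) incubated 5 h, then compound-treated 40 h at 37 °C in complete medium. Viability read as intracellular ATP by CellTiter-Glo luminescence after 20 min; AC50 from Hill-equation fits of qHTS concentration-response.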

Test [3] is described as follows: Cell Viability - Renal Proximal Tubule (AID 545).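 Also: 0% = DMSO only and -100% = 100 µM tamoxifen; nearly all actives have a fitted effect of over 40% in size.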 Summed up: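 Viability taken as intracellular ATP (CellTiter-Glo luminescence) after 40 hr, 37 °C compound treatment of primary proximal tubule cells from rat kidney, 1000 cells/well; Hill-equation fits of qHTS concentration-response data gave AC50.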
In test [4] the target is Cytochrome P450 3A4 (Homo sapiens) (UniProt P08684). In words: qHTS Assay for Inhibitors and Substrates of Cytochrome P450 3A4 (AID 884). Also: nearly all actives have a fitted effect of over 50% in size. Also: potency is read from the fitted curve at half-maximal effect. Summed up:
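20 nM human CYP3A4 with 25 uM Luciferin-PPXE (at KM) in 200 mM KPO4, preincubated 10 min with compound; NADPH regeneration started a 60 min RT reaction. Luciferin detected by luminescence, normalized to 57 uM ketoconazole as full inhibition.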
On the technique in general: In qHTS, concentration-response curves come from the screen itself.

The nature of test [5]: Cell Viability - LYMP2-001 (AID 921).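 Also: 0% = DMSO only and full inhibition = tetraoctylammonium bromide control wells; nearly all actives have a fitted effect of over 70% in size.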 Summed up:
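Cellular ATP loss read by luciferase luminescence after 24 h compound exposure at 37 C in complete medium. LYMP2-001 lymphoblastoid cells, 2500/well; qHTS concentration-response data fitted with Hill equation for AC50.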

Test [6] is described as follows: Cell Viability - LYMP2-003 (AID 965).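 Also: cells exposed to compounds for 24 h before reading; 0% = DMSO only and full effect = 92 µM tetraoctylammonium bromide; nearly all actives have a fitted effect of over 50% in size.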 Put shortly:
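CellTiter-Glo luminescence quantified ATP loss after 24 h compound treatment of LYMP2-003 lymphoblastoid cells at 37 C. Titration series were fitted with the standard Hill equation to give AC50.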

The nature of test [7]: Cell Viability - LYMP2-015 (AID 971).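 Also: 0% = DMSO only and full effect = 92 µM tetraoctylammonium bromide; nearly all actives have a fitted effect of over 55% in size.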 Put shortly:
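LYMP2-015 human lymphoblastoid cells (2500/well) in complete medium, compound-treated 24 h at 37 C; viability read as cellular ATP by CellTiter-Glo luminescence after 30 min at room temperature. AC50 from Hill-equation fits of qHTS concentration-response data.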

Test [8] in a line: Cell Viability - LYMP2-019 (AID 973).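 Also: 0% = DMSO alone and full effect = 92 µM tetraoctylammonium bromide; nearly all actives have a fitted effect of over 55% in size.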 Put shortly: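 Human lymphoblastoid LYMP2-019 cells (2500/well) preincubated 5 h at 37 C, then treated 24 h at 37 C in complete medium. Viability by CellTiter-Glo ATP luminescence after 30 min at room temperature; AC50 from Hill fits.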
The nature of test [9]: Cell Viability - LYMP2-002 (AID 977).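 Also: plate controls were DMSO only for no effect and 92 µM tetraoctylammonium bromide for full effect.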 Summed up: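 Luminescent ATP readout (CellTiter-Glo, 30 min room temperature) after 24 h compound exposure at 37 C of a human lymphoblastoid line, 2500 cells/well. AC50 values derived by standard Hill fitting of qHTS concentration-response data.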
A short description of test [10]: Cell Viability - LYMP2-008 (AID 980). Also: % is scaled to controls: 0 for no effect and ±100 for the full control effect; nearly all actives have a fitted effect of over 60% in size. Put shortly: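 LYMP2-008 lymphoblastoid cells (2500/well) plated 5 h, then treated 24 h at 37 C in complete medium. Viability read as intracellular ATP by CellTiter-Glo luminescence after 30 min at room temperature; AC50 from Hill fits.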
Test [11] is described as follows: Cell Viability - LYMP2-010 (AID 981). Also: % is scaled to controls: 0 for no effect and ±100 for the full control effect; nearly all actives have a fitted effect of over 55% in size. Put shortly:
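Human lymphoblastoid LYMP2-010 cells (2500/well) treated 24 h at 37 C in complete medium; viability read as intracellular ATP by CellTiter-Glo luminescence. AC50 from Hill fits of concentration-response data; tetraoctylammonium bromide positive control.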

Test [12] is described as follows: Cell Viability - LYMP2-012 (AID 982).
The nature of test [13]: Cell Viability - LYMP2-020 (AID 986). Put shortly:
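Human lymphoblastoid LYMP2-020 cells (2500/well) preincubated 5 h at 37 C, then treated 24 h at 37 C. Viability measured as intracellular ATP by CellTiter-Glo luminescence after 30 min at room temperature; AC50 from Hill fits.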

Test [14] can be described thus: Cell Viability - LYMP2-022 (AID 987). Put shortly: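 LYMP2-022 lymphoblastoid cells (2500/well, complete medium) were treated with compounds for 24 hours at 37 C; intracellular ATP was then read by CellTiter-Glo luminescence after 30 min at room temperature. AC50 values were derived from Hill-equation fits.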
A short description of test [15]: Cell Viability - LYMP1-002 - Assay at 40 hr (AID 994).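 Also: 0% = DMSO only and full inhibition = 92 µM tetraoctylammonium bromide; nearly all actives have a fitted effect of over 60% in size.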 Summed up:
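LYMP1-002 human lymphoblastoid cells (2500/well, complete medium) were treated with compounds for 40 hr at 37 C. Intracellular ATP was measured by CellTiter-Glo luminescence, and AC50 values came from Hill-equation fits of concentration-response data; tetraoctylammonium bromide was the positive control.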

Test [16] is described as follows: qHTS assay for small molecule agonists of retinoid X receptor alpha signaling (AID 588544). Particulars: HEK293T RXRa-UAS-bla, beta-lactamase reporter, 18 h; 530 nm emission.
Test [17] is described as follows: qHTS assay for small molecule antagonists of retinoid X receptor alpha signaling (AID 588546; active = well fitted inhibition curve with a large enough effect in the signal ratio, with a control signal flat, not every such curve was filed as active; the % refers to the signal ratio;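 also: cells stimulated with 9-cis-retinoic acid as agonist; % is scaled to controls: 0 for no effect and ±100 for the full control effect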). The note with it: HEK293T RXRa-UAS-bla, beta-lactamase ratio, antagonist mode; measured here: W530 green channel, cytotoxicity proxy. Put shortly: (§1)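 Beta-lactamase reporter inhibition, read as CCF4 fluorescence ratio (ex 405, em 460/530 nm) after 2 h at RT. HEK293T UAS-bla cells, 2500/well, were stimulated with 9-cis-RA at 500 or 100 nM final alongside test compound for 18 h at 37 C.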

Test [18] deals with Retinoic acid receptor RXR-alpha (Homo sapiens) (UniProt P19793). The test is described as above. Particulars: HEK293T RXRa-UAS-bla, beta-lactamase ratio, antagonist mode. Put shortly:
as §1

Test [19] deals with Tumor necrosis factor (Homo sapiens) (UniProt P01375). Put plainly: qHTS assay to identify small molecules that stimulate Tumor Necrosis Factor-alpha (TNF-alpha) secretion (AID 651757; active = well fitted curve in the direction sought with a large enough effect in the signal ratio; the % refers to the signal ratio; also: 0% is about no effect). Put shortly:
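THP-1 cells (3000/well) exposed to compounds 17 hrs at 37 C. Secreted TNF-alpha detected by HTRF with cryptate- and XL665-labeled anti-TNF-alpha antibodies after 3 hr at room temperature.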

A short description of test [20]: qHTS assay for small molecule antagonists of the retinoid-related orphan receptor gamma (ROR-gamma) signaling pathway - cell viability counter screen (AID 720652; active = well fitted curve in the direction sought with a large enough effect in the repeat runs; an effect the other way counts as inactive or inconclusive;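 also: CHO reporter cells with doxycycline-induced ROR-gamma expression; compound exposure lasted 16 hr before ATP read; % is scaled to controls: 0 for no effect and ±100 for the full control effect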). Put shortly:
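CHO cells carrying TET-inducible ROR and RORE-luciferase reporter, plated 5 hr, then dosed with compound plus doxycycline. After 16 hr at 37 C, viability read as intracellular ATP by CellTiter-Glo luminescence.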

Sequence of Retinoic acid receptor RXR-alpha (Homo sapiens) (P19793 whole entry, looked up): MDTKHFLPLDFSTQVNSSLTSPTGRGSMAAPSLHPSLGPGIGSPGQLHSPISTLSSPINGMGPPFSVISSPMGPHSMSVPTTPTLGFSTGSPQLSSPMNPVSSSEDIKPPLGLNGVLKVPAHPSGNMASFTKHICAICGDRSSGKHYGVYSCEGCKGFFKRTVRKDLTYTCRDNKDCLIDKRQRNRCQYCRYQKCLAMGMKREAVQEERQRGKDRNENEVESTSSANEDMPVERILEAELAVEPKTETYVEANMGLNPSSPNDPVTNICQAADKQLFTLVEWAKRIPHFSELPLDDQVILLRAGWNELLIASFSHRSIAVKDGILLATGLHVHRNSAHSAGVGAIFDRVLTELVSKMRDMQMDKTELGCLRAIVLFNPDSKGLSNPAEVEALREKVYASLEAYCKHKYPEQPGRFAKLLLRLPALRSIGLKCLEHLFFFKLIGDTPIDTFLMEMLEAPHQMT
Sequence of Cytochrome P450 3A4 (Homo sapiens) (P08684 whole entry, looked up): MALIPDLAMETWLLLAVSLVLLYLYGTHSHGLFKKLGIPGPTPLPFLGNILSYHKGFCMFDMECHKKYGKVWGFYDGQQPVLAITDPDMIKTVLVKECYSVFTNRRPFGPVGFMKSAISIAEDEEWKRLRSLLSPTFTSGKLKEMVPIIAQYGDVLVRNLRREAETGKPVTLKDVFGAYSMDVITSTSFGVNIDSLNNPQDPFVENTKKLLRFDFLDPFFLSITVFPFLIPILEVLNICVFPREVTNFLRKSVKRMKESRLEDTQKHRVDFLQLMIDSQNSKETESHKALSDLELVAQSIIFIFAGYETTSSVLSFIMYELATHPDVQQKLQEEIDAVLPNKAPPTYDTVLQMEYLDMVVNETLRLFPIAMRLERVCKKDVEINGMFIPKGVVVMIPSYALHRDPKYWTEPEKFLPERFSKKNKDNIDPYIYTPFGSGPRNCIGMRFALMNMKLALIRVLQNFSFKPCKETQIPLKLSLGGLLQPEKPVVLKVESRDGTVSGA
Sequence of Tumor necrosis factor (Homo sapiens) (P01375 whole entry, looked up): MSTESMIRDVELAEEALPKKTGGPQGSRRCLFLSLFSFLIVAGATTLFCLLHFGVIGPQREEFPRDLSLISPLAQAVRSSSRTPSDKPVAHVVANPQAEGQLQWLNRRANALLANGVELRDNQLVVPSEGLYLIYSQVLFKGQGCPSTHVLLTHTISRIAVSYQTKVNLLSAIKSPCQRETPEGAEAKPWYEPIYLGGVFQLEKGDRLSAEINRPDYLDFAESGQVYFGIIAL

On to `CC(=O)[O-].CC(=O)[O-].CC(=O)[O-].[Cr+3]`, for which the Potency result in test [1], in test [2], in test [4], in [5], in [6] and in test [7] was “inactive” each time. For the same molecule, the Potency result in test [8], in test [9], in [10], in test [11], in test [12] and in test [13] was “inactive” throughout. The Potency entry in test [14], in [15] and in [20] was “inactive” each time. Further, the outcome in test [3] and in test [19] was inactive. Further, the max response in test [16] was -6.52%; in test [17], -2.43%; in test [18], 18.8% (inactive).
In the case of `ClP(Cl)(Cl)(Cl)Cl`, the Potency entry in test [1], in [4], in test [5], in test [6], in test [7] and in [8] was “inactive” throughout. Further, the Potency result in test [9], in test [10], in test [12], in [13], in test [14] and in test [15] was “inactive” each time. The Potency result in [20] is “inactive”. Moreover, the result in test [3] and in test [19] was inactive. Further, the max response in [16] was 5.7%; in [17] it was 4.58%; in test [18], -15.7% (inactive).
In the case of `Cc1cc(-c2cc(C)c(N)c(C)c2)cc(C)c1N`, the Potency result in [1], in [2], in test [5], in test [6], in test [7] and in test [8] was “inactive” in each case. For the same molecule, the Potency entry in test [9], in [10], in test [11], in test [12], in [13] and in test [14] was “inactive” in each case. Moreover, the Potency entry in test [15] and in test [20] was “inactive” each time. Also, in test [3], the molecule was classed as inactive. Besides, the Potency in test [4] was 25.1 µM (active). In addition, the values for the max response in test [16], in test [17] and in test [18] were -7.36%, -0.244% and -4.04% (inactive), respectively.
Consider `Clc1cccc(Cl)c1Cl`, for which the Potency entry in [1], in [2], in [4], in test [5], in [6] and in [7] was “inactive” in each case. In addition, the Potency entry in test [8], in [9], in [10], in test [11], in [12] and in test [13] was “inactive” each time. Besides, the Potency result in test [14], in test [15] and in [20] was “inactive” throughout. Moreover, the outcome in test [3] and in test [19] was inactive. The max response is 4.23% and 3.5% in [16]; 3.05% and -10.8% in test [17]; 1.17% (inactive) and -4.41% (inactive) in test [18].
For `Nc1cc(Cl)ccc1Cl`, the Potency entry in test [1], in [2], in test [4], in test [5], in test [6] and in test [7] was “inactive” each time. Moreover, the Potency entry in [8], in test [9], in test [10], in test [11], in test [12] and in test [13] was “inactive” throughout. Besides, the Potency entry in test [14], in test [15] and in test [20] was “inactive” each time. Besides, the outcome in [3] and in test [19] was inactive. The figures for the max response in test [16], in [17] and in test [18] were -19.1%, 1.78% and 3.06% (inactive), respectively.
For `CC(=O)NNc1ccccc1`, the Potency result in test [1], in [2], in test [5], in test [6], in test [7] and in [8] was “inactive” in each case. The Potency entry in test [9], in [10], in test [11], in test [12], in test [13] and in [14] was “inactive” throughout. The Potency result in test [15] and in test [20] was “inactive” each time. Also, the molecule was called inactive in test [3] and in test [19]. Also, the figures for the max response in test [17] and in test [18] were -2.14% and -22.9% (inactive), respectively.
Take `CC(Cl)(Cl)Cl`: the Potency entry in [1], in test [2], in test [4], in test [5], in test [6] and in test [7] was “inactive” in each case. The Potency entry in [8], in test [9], in test [10], in test [11], in [12] and in [13] was “inactive” each time. Further, the Potency entry in test [14], in test [15] and in test [20] was “inactive” each time. Also, the molecule was classed as inactive in test [3] and in test [19]. Moreover, the max response is -3.95% and -14.6% in test [16]; 0.916% and -3.55% in test [17]; 5.12% (inactive) and 15.9% (inactive) in test [18].
